Screens as filed in PubChem BioAssay.
Sampled rows, rich in hits. Any-hit rate of the full collection: about 1.7%.
TLR9-MyD88 block = inhibitors of human TLR9-MyD88 binding | 340,000 compounds, 0.21% hits | Q9NR96+Q99836 | inhibition, % at 4.98 µM | CHO BLA complementation TLR9-MyD88, CCF4 FRET ratio;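 active = inhibition above the mean over all tested compounds plus 3 SD, cut at about 21% in these data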;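 also: 0% = DMSO only wells and 100% = clavulanate BLA inhibitor control wells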
TLR4-MyD88 BLA = TLR4-MyD88 interaction inhibition in cells; AID 861; inhibition, % at 8.4 µM; HeLa CL3-4 TLR4/MyD88 BLA complementation, FRET ratio; O00206+Q99836; 200,000 compounds, 0.18% hits; in the data active = inhibition above about 25%;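 also: 0% = vehicle and 100% = reference inhibitor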
ABCB6 inh MLPCN = inhibitors of human ABC transporter ABCB6 | fluorescence ratio to DMSO, % at 10 µM | Q9NP58 | AID 602162 | 360,000 compounds, 0.19% hits | K562-ABCB6 porphyrin accumulation, flow cytometry, 1 h; hits give low values;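 active = fluorescence ratio to DMSO below 75%, the collection mean minus 3 SD; inconclusive = too few cells collected in the well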;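 also: signal is porphyrin accumulated inside mitochondria; 100% equals median channel fluorescence of DMSO control wells; lower ratio means ABCB6 inhibition with less porphyrin fluorescence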
NOD2-RIPK2 inh = blocks binding of human NOD2 to RIPK2. O43353. inhibition, % at 4.98 µM. CHO BLA complementation NOD2-RIPK2, CCF4 ratio. AID 624267. 360,000 compounds, 0.38% hits; in the data active = inhibition above about 21%;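 also: 0% = vehicle only and 100% = reference blocker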
Myeloid diff MLP = myeloid differentiation induction. AID 624256. 360,000 compounds, 1% hits. calls only at 10 µM. ER-HoxA9 myeloid progenitors, lysozyme-GFP differentiation, flow cytometry;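 active = normalized GFP-positive differentiation at or above the plate's own cutoff, the solvent-only control mean plus 3 SD; inconclusive = no clear call, values can overlap the other calls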;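 also: cells exposed to compound for four days before flow analysis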
TLR4 MyD88 cnf = confirmation of human TLR4-MyD88 binding inhibitors; shares compounds with TLR4-MyD88 BLA; HeLa CL3-4 BLA complementation, CCF4 FRET ratio; inhibition, % at 8.4 µM; 350 compounds, 50% hits; AID 941;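 active = mean inhibition across three repeat runs above about 25% carried over from the earlier screen, limit read from the data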;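 also: plate controls were DMSO only for no effect and clavulanic acid blocking BLA at full dose for full effect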
BLA inhibitor ct = inhibits beta-lactamase activity, counter-screen to TLR4-MyD88 binding inhibitors | shares compounds with TLR4-MyD88 BLA | HeLa BLA reporter, CCF4 FRET ratio | AID 1237 | 350 compounds, 63% hits | inhibition, % at 8.4 µM;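 active = mean inhibition over three repeats above about 26% taken from the earlier screen, limit read from the data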;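 also: HeLa cells stably expressing beta-lactamase reporter as counterscreen for TLR4-MyD88 inhibitors; 0% = DMSO and 100% = clavulanic acid full inhibition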
TLR9-MyD88 cf = confirmation of human TLR9-MyD88 binding inhibitors. shares compounds with TLR9-MyD88 block. CHO TLR9/MyD88 BLA complementation, CCF4 FRET ratio. inhibition, % at 4.98 µM. 680 compounds, 51% hits;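 active = mean inhibition across three repeats above about 21% taken from the earlier screen, limit read from the data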;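 also: blue over green emission ratio reports constitutive TLR9 MyD88 association via BLA complementation; 0% = DMSO vehicle wells and 100% = clavulanate BLA inhibitor wells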
BLA nonselective = counter-screen for TLR9-MyD88 inhibitors: non-selective beta-lactamase inhibitors. shares compounds with TLR9-MyD88 block. CHO-BLA cells, CCF4 FRET ratio, BLA reporter. inhibition, % at 4.98 µM. 680 compounds, 7% hits;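 active = mean inhibition above a 50% cutoff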;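 also: counterscreen of TLR9-MyD88 hits on CMV-driven BLA in CHO-K1 cells; 0% = DMSO alone and 100% = clavulanate blocking BLA; higher means less blue over green ratio so more BLA blockade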
TLR9 CHO tox = CHO cell toxicity counter-screen for TLR9-MyD88 inhibitors; shares compounds with TLR9-MyD88 block; TLR9-MyD88 CHO cells cytotoxicity, luminescence; inhibition, % at 4.98 µM; 680 compounds, 39% hits; AID 588336; in the data active = inhibition above about 11%
ABCB6 inh CP1 = blocks the human ABCB6 transporter; 700 tested, under 10 active; AID 602430; K562-ABCB6 porphyrin accumulation, flow cytometry, 1 h; hits give low values; shares compounds with ABCB6 inh MLPCN; ratio response (% of DMSO), % at 10 µM;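 active = repeat-averaged ratio response below 75% of DMSO, the collection mean minus 3 SD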;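 also: median porphyrin fluorescence at 575 nm with 488 nm excitation from mitochondria; lower ratio means less porphyrin signal so ABCB6 inhibition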
Myeloid diff CP1 = promotes myeloid progenitor differentiation; AID 651706; ER-HoxA9 myeloid progenitors, GFP/Mac1 double-positive flow; 2,300 compounds, 2% hits; shares compounds with Myeloid diff MLP; calls only;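 active = share of green or green-and-red cells above 9 and 9% in run 1 or 4 and 3% in run 2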
GFP autofluor = flagged as fluorescent in myeloid differentiation counter-screen. shares compounds with Myeloid diff MLP. 2,300 compounds, 7.4% hits. AID 651707. fluorescence response, % (test concentration not listed). ER-HoxA9 myeloid progenitors, no estrogen, GFP autofluorescence flow cytometry; vehicle wells 0%, positive control 100%;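 active = over 5% cells positive for green fluorescent reporter, or over 2% positive for both it and APC stain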;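 also: range taken on the double positive population between DMSO and positive control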
An asterisk follows results filed as active; i = inactive; ? = inconclusive; nt = no result shown; + = active, no number.

SMILES	TLR9-MyD88 block	TLR4-MyD88 BLA	ABCB6 inh MLPCN	NOD2-RIPK2 inh	Myeloid diff MLP	TLR4 MyD88 cnf	BLA inhibitor ct	TLR9-MyD88 cf	BLA nonselective	TLR9 CHO tox	others
O=[N+]([O-])c1ccc(O)c(CN2CCCCCC2)c1	4	nt	101	-3	i	nt	nt	nt	nt	nt	Myeloid diff CP1=i;GFP autofluor=0
CCN(CC)c1ccc2cc(NC(=O)CCC(=O)O)c(=O)oc2c1	68*	58*	98	79*	nt	61*	83*	50*	57*	1
CC(=O)Nc1sc(/C(C#N)=C\c2cccc(Cl)c2)nc1-c1ccc(C)cc1	32*	31*	i	20	+	86*	112*	80*	81*	2
O=C(CCc1nnc(Cc2c[nH]c3ccccc23)o1)NCC1CC12CCCCC2 (centres undefined)	4	7	95	5	i	nt	nt	nt	nt	nt	Myeloid diff CP1=i;GFP autofluor=1
O=C(N/N=C/c1ccncc1)c1ccccc1OCc1ccc(Br)cc1	1	1	100	0	i	nt	nt	nt	nt	nt	Myeloid diff CP1=i;GFP autofluor=0
Fc1ccc(C2=CC(c3ccc(Br)o3)n3ncnc3N2)cc1 (centres undefined)	25*	28*	133	22*	i	7	26*	15	19	3
COc1ccc(C2C(C(=O)Nc3cccnc3)=C(C)Nc3nc(-c4cccs4)nn32)cc1 (centres undefined)	6	-3	99	-6	i	nt	nt	nt	nt	nt	Myeloid diff CP1=i;GFP autofluor=1
Brc1cc(Br)c2nc(-c3ccc(N4CCOCC4)cc3)ccc2c1	40*	29*	99	27*	i	14	30*	43*	46	4
O=C(c1ccc(COc2ccc(Br)cc2)o1)N1N=C(C(F)F)CC1(O)C(F)F (centres undefined)	11	2	94	2	i	nt	nt	nt	nt	nt	ABCB6 inh CP1=100
S=c1sc2c(Cl)ncnc2n1-c1ccccc1	29*	52*	108	54*	?	47*	26*	26*	15	25*
COc1ccc(NC(=O)COC(=O)CCCC2=NS(=O)(=O)c3ccccc3N2)cc1	-17	nt	102	-5	?	nt	nt	nt	nt	nt	ABCB6 inh CP1=100
Nc1ccc2c(c1)C/C(=C/c1ccco1)C2=O	24*	32*	105	13	i	26*	55*	23*	30	7
CSc1ccccc1OCc1cc(C(=O)NCCCn2nc(C)cc2C)no1	-3	nt	100	0	i	nt	nt	nt	nt	nt
O=[N+]([O-])c1ccc(N/N=C\c2ccccc2OCc2ccccc2)cc1	31*	28*	122	18	+	23	50*	22*	26	4	Myeloid diff CP1=i;GFP autofluor=0
CCCC1=[N+](CC(=O)c2ccc(Br)cc2)CCn2cccc21	5	nt	109	-9	i	nt	nt	nt	nt	nt	Myeloid diff CP1=i;GFP autofluor=3
COc1ccc(CS(=O)(=O)/C(Cl)=C(/Cl)C(=O)Nc2ccc(OC)nc2)cc1	31*	25*	78	73*	?	22	14	32*	24	100*
CCOC(=O)/C(=C\c1cccnc1)C(=O)c1cc(C(C)=O)c(Nc2ccccc2)s1	41*	49*	89	89*	?	53*	41*	49*	32	98*
Cc1cccc(NC2=Nc3ccccc3N3C2=Nc2c(c(C)nn2-c2ccccc2)C3c2ccc(O)c(O)c2)c1 (centres undefined)	30*	62*	103	14	i	52*	85*	47*	55*	-5
COc1cc(NC(=O)COC(=O)CCc2nc3ccccc3c(=O)[nH]2)cc(OC)c1	9	nt	97	7	i	nt	nt	nt	nt	nt
Cc1cc(N2CCCC2)nc2ccc(NC(=S)NCCCN3CCC(C)CC3)cc12	2	8	99	-3	i	nt	nt	nt	nt	nt
COc1cccc(NC(=S)Nc2cccc3ccccc23)c1	-1	nt	103	-1	i	nt	nt	nt	nt	nt	Myeloid diff CP1=i;GFP autofluor=0
OCCNc1c2ccccc2nc2c(F)c(F)c(F)c(F)c12	32*	69*	71*	2	nt	84*	107*	43*	49	82*	ABCB6 inh CP1=109
O=C(NC(Cc1ccccc1)C(=O)Oc1ccc2c(C(F)(F)F)cc(=O)oc2c1)OCc1ccccc1 (centres undefined)	59*	39*	97	71*	i	32*	67*	34*	44	2
Cc1cc(C)cc(CC(=O)N2CCC2(C)C(=O)NS(=O)(=O)c2ccc(Br)cc2)c1 (centres undefined)	nt	nt	96	3	i	nt	nt	nt	nt	nt	ABCB6 inh CP1=100
Cc1ccc(NC(=O)/C(C#N)=C/c2cn(CC(=O)NCc3ccco3)c3ccccc23)cc1C	36*	60*	91	-18	i	54*	80*	7	14	28*
CCCCN(C)CC(O)Cn1cc(/C=C/C(=O)c2cccs2)c2ccccc21 (centres undefined)	46*	39*	101	44*	i	39*	68*	30*	28	5
CCOC(=O)c1c(C)[nH]c(C(C)=NNC(=O)Cn2nc(C)cc2C)c1C	-9	nt	100	-8	i	nt	nt	nt	nt	nt
O=C(O)c1ccccc1-c1ccc(/C=C/c2cc(C(F)(F)F)[nH]c(=O)n2)o1	39*	26*	105	20	i	19	33*	25*	32	1
Cc1cccc2cc(CN(Cc3cccs3)S(=O)(=O)c3ccc4c(c3)OCCO4)c(=O)[nH]c12	4	9	94	-4	i	nt	nt	nt	nt	nt	Myeloid diff CP1=i;GFP autofluor=0
